Compound activity deposited in PubChem by National Center for Advancing Translational Sciences (NCATS).
HT1080NT lethal: kills 2HG-producing HT-1080-NT fibrosarcoma cells; HT-1080-NT fibrosarcoma viability, CellTiter-Glo ATP luminescence, 48 h; Potency, µM (top dose mostly 46.1 µM), for inactives: at the highest dose activity, negative = less viability, actives largely listed as cytotoxic; 360,000 tested, 1.6% active; AID 686970;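 further: NT is the 2HG producing partner of a matched IDH1 knockdown line; potency means the concentration at half of the fitted maximal effect; 0% = DMSO-treated cells and -100% = media-only wells without cells; nearly all actives have a fitted effect of over 55% in size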
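Viability of the 2HG-overproducing fibrosarcoma line after 48 hours of compound exposure at 37 degrees C was determined by luminescence with CellTiter-Glo, and concentration-effect curves were then fitted and categorized.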
DT40 TDP1 no CPT: qHTS for Inhibitors of human tyrosyl-DNA phosphodiesterase 1 (TDP1): qHTS in cells in absence of CPT. DT40 Tdp1-/- hTDP1 cells, no CPT, ATP luminescence, 48 h. Potency, µM (highest dose often 46.2 µM), for inactives: top-dose activity change, negative = growth inhibition, most hits filed as inhibitors. 420,000 tested, 15% active; further: potency means the concentration at half of the fitted maximal effect; nearly all actives have a fitted effect of over 55% in size
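No-CPT arm: Tdp1-/-;hTDP1 DT40 cells (400/well) plus compounds, incubated ≥48 hr at 37 °C. Readout CellTiter-Glo luminescence.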
ALOX12 inh: ALOX12 (human) lipoxygenase inhibition. purified 12hLO, xylenol orange hydroperoxide absorbance. Potency, µM (doses to about 108 µM), inactives show at the highest dose activity change, negative = inhibition, most hits filed as inhibitors. 580,000 tested, 1.1% active. AID 1671190; further: potency means the concentration at half of the fitted maximal effect
Target sequence (P18054 whole entry, looked up): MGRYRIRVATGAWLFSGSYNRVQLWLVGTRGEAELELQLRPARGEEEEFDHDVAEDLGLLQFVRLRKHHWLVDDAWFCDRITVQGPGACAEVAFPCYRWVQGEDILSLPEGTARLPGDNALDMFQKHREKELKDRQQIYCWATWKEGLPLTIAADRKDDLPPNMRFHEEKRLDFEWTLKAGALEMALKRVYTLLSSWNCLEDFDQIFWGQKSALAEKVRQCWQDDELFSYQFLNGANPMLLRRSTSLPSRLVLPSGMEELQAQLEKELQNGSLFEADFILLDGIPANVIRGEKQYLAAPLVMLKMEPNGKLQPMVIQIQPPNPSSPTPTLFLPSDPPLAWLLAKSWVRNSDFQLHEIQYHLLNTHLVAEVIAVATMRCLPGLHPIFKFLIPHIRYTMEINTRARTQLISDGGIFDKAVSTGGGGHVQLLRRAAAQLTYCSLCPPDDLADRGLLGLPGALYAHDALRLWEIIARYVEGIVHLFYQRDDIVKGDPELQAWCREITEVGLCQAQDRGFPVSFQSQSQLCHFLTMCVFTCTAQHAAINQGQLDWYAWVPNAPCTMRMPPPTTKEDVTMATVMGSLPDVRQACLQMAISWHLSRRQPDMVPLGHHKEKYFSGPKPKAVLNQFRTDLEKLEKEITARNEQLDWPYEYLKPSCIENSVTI
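Hydroperoxide product was detected by ferrous iron/xylenol orange as the 573 to 405 nm absorbance ratio. Arachidonic acid at 40 uM (final) was turned over for 30 min at room temperature by 150 nM human 12hLO, pH 7.0 Hepes buffer, after 15 min compound preincubation.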
HT1080 IDH1KD tx: HT-1080 IDH1 knockdown cell toxicity (counter line). HT-1080 IDH1 knockdown viability, ATP luminescence, 48 h. Potency, µM (top dose mostly 46.1 µM), without a hit: at the highest dose activity, negative = toxicity, usual class: cytotoxic. 360,000 tested, 2% active;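 further: potency means the concentration at half of the fitted maximal effect; 0% = DMSO wells and -100% = cell-free medium wells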
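% activity derives from luminescence (CellTiter-Glo), normalised to DMSO and no-cell wells. HT-1080-IDH1KD cells, 750/well, had 48 h compound exposure at 37 °C.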
TDP1 cell CPT: growth inhibition of DT40 Tdp1-/-;hTDP1 cells with camptothecin (screen for TDP1 inhibitors); chicken DT40 Tdp1-/-;hTDP1 cells + 20 nM CPT, ATP luminescence, 48 h; Potency, µM (highest dose often 46.2 µM), for the others: top-dose activity change, negative = growth inhibition, actives largely listed as inhibitors; 420,000 tested, 12% active; further: potency means the concentration at half of the fitted maximal effect; nearly all actives have a fitted effect of over 55% in size
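Chicken DT40 Tdp1-/- cells complemented with human TDP1, 400 cells/well, exposed to compounds plus 20 nM camptothecin for at least 48 h at 37 C; viability read as ATP content by CellTiter-Glo luminescence.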
IL1B secr inh: inhibitors of inflammasome signaling (IL-1 beta secretion). THP-1 LPS/ATP IL-1B secretion, AlphaLISA, 16 h; hits give low values. activity change, % at 57.5 µM. 360,000 tested, 4.7% active; in the data active means activity change below about -50%; inconclusive means mostly about -30% to -49%
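Secreted IL-1B measured by AlphaLISA bead assay after 16 h compound exposure of THP-1 cells; compounds (final up to 57.5 uM) added 1 h before LPS (250 ng/mL) and ATP (1.25 mM) stimulation; lower signal means less secretion.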
* = called active by the depositor; ? = inconclusive; . = no result given; [ ] = dose if it differs, or a comment. Only a selection was taken, and hits are over-represented in it overall. Unless noted, the call rests on the fitted dose curve; in most records, active means well fitted curve in the direction sought with a large enough effect; inconclusive means small, poorly fitted or top-dose-only effect, or another doubt; inactive means no such curve, though single readings can be large; an effect the other way counts as inactive or inconclusive. Unless noted, on the % scale 0 is the no-effect control and ±100 the full control effect.

SMILES	HT1080NT lethal	DT40 TDP1 no CPT	ALOX12 inh	HT1080 IDH1KD tx	TDP1 cell CPT	IL1B secr inh
COC(=O)Cn1c(C)c(/C=C/c2cc[n+](C)cc2)c2ccccc21	4%	16µM*	45µM*	1%	?	31
COc1cccc(/C=N/NC(=O)CNC(=O)c2cccs2)c1O	?	9.2µM*	18%	?	5.8µM*	112
CN1CCN(Cc2cccc(Oc3ccc(Cl)cc3)c2)CC1	?	?	?	-15%	29µM*	?
CC(C)c1ccc(NC(=S)NC2CCN(Cc3ccccc3)CC2)cc1	?	23µM*	?	?	?	-89*
Cc1noc(C)c1CN1CCc2nc(C(=O)Nc3cccc(C(F)(F)F)c3)oc2CC1	.	.	68%[176 µM]	.	.	.
C/C(=N\NC(=O)c1c(-c2ccccc2Cl)noc1C)c1cccc(NC(=O)C(C)C)c1	5%	23µM*	-7%	12%	?	-13
CCC/C(=N\NC(=O)c1ccc(OC)c(OC)c1)c1ccccc1	10%	-29%	-1%	-2%	-16%	11
CCCN1CCN(C(=O)Nc2cccc(C(F)(F)F)c2)CC1	0%	-14%	-6%	6%	-24%	-9
O=C(Nc1cccc2cccnc12)c1csc(COCCO)n1	-13%	13µM*	.	0%	23µM*	?
CCN1CCN(Cc2c(O)ccc3oc(C)c(C(=O)Nc4cccc(C(F)(F)F)c4)c23)CC1	.	?	-24%	.	15µM*	.
CC(C)CCN1CCC(N2CCN(C(=O)c3cc(F)cc(F)c3)CC2)C1=O (configuration not stated)	.	.	80%	.	.	.
COc1cc(-c2nc(C3CC(=O)N(c4ccc(C)cc4)C3)no2)cc(OC)c1OC (configuration not stated)	.	.	0%	.	.	.
CCc1noc(-c2nc(-c3cccc(F)c3)no2)n1	.	.	11%	.	.	.
CCCCn1c(SCC(=O)c2cc(C)n(C3CC3)c2C)nc2cc(S(N)(=O)=O)ccc21	.	.	-61%	.	.	.
O=C(NCCC1=CCCCC1)c1ccc(F)c(S(=O)(=O)N2CCOCC2)c1	16%	?	0%	1%	-24%	29
COc1ccc2c(c1)N(C[C@H](C)CN(C)C)c1ccccc1S2	23µM*	?	?	21µM*	?	?
O=C(Nc1ccncc1)c1c(Cl)cccc1Cl	?	?	12%	-3%	9.2µM*	-61*
CCC(=O)c1ccc(OCC(O)CN(CCc2ccccc2)Cc2ccccc2)cc1 (configuration not stated)	?	21µM*	?	-10%	?	-80*
CCOc1ccccc1C1NC(=O)N(CC(=O)Nc2ccc(C)cc2)C2=C1C(=O)OC2 (configuration not stated)	.	.	-3%	.	.	.
O=C(c1cc(=O)[nH]c2ccccc12)N1CCN(Cc2ccccc2)CC1	.	.	-10%	.	.	.
COc1cc2nc(N(CCCN(C)C)C(=O)c3ccc(S(=O)(=O)N4CCc5ccccc54)cc3)sc2cc1OC	?	16µM*	?	?	?	-101*
COc1ccccc1C(=O)Nc1ccc(N2CCN(C(C)=O)CC2)cc1	-1%	-7%	-10%	-1%	3%	-56*
CCOC(=O)c1ccsc1NC(=O)CCS(=O)(=O)c1ccccc1	2%	?	5%	-15%	?	-82*
CCO[C@H]1OC(C(=O)O)=C[C@@H](c2cn(C(C)=O)c3ccccc23)[C@@H]1CCCO	13%	1%	-11%	13%	-1%	20
COc1cc2c(c(OC)c1OC)-c1ccc(NC(=O)c3ccccc3)c(=O)cc1[C@@H](NC(C)=O)CC2	0%	-9%	-17%	0%	3%	4
O=C(CCC1N=C2c3ccccc3N=C(SCc3cccc(Cl)c3)N2C1=O)NCc1cccs1 (configuration not stated)	.	21µM*	-25%	.	12µM*	.
